# Laboratory results published in PubChem BioAssay (NCI).
# About 83,000 compounds went through this panel and 20% of them were active in at least one assay; those are over-represented in the sample as a whole.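 The test compound was applied at a single concentration to cells in 96-well plates for 48 hours, and percent growth was recorded.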 Active and inactive are the calls of the source.
# Test system: U251 CNS
# Test: NCI-60 one-dose screen, 48 h (100 = growth as untreated, 0 = no growth, -100 = all killed)
# Conditions: 10 µM unless noted
# Protocol: Growth inhibition of the U251 human tumor cell line is measured as a screen for anti-cancer activity. Cells are grown in 96 well plates and exposed to the test compound for 48 hours. Compounds are tested at a single concentration, which is 10^-5 M for most compounds. The reported endpoint is percent growth (GI% or GIPRCNT), where numbers from 0 - 100% represent growth inhibition, and numbers from -100% - 0 represent cell death. For example, a value of 40 represents 60% growth inhibition. A value of 0 means no net growth occurred over the course of the experiment. A value of -40 indicates 40% of cells at the beginning of the experiment died by the end of the experiment. A value of -100 means all cells are dead at the end of the experiment.
# NCI-60 Human Tumor Cell Lines Screen was performed using the standard one-dose NCI protocol, which is described in more detail at https://dtp.cancer.gov/discovery_development/nci-60/default.htm.
# Compounds with GIPRCNT values below 10 were considered active. Activity score was based on GIPRCNT using the following formula: […]
# Score is 0 for GIPRCNT values of 100 or above, 50 for GIPRCNT values of 0, and 100 for GIPRCNT values of -100.
row,Structure (SMILES),growth
1,C=C1CC[C@@H]2[C@](C)(COC(C)=O)[C@H](OC(C)=O)CC[C@@]2(C)[C@@H]1CC(Sc1ccccc1)C1=CCOC1=O (stereo not given in full),22.9% (inactive)
2,O=C(c1ccccc1)C1C(=O)N2C(=S)N(c3ccccc3)C(=O)C2C1c1ccc(Cl)cc1 (stereo not given),98.4% (inactive)
3,COC(=O)CCC(=O)C(=O)OC,3.32% [10 mM] (active)
4,COc1ccc(/C=C2\COc3ccc(O)cc3C2=O)c(OC)c1OC,60.8% (inactive)
5,CC(=O)n1nc(C(=O)OC(C)C)c2cc(C)c(C)cc21,86.3% (inactive)
6,CCN(CC)c1ccc(/C=C/C(=O)c2ccc(Nc3nc(Nc4ccccc4)nc(Nc4ccccc4)n3)cc2)cc1,43.4% (inactive)
7,O=C1/C(=C/c2ccc(Cl)c(Cl)c2)CN(C(=O)C(Cl)Cl)C/C1=C\c1ccc(Cl)c(Cl)c1,-92.4% (active)
8,Cc1ccc(Cc2cnc(NC(=O)c3cc(Br)cs3)s2)cc1,46.9% (inactive)
9,Cc1ccc(C2=Nc3c(N)ncnc3NC(c3ccc4c(c3)OCO4)C2)cc1 (stereo not given),46.9% (inactive)
10,Clc1ccc(Nc2nnc(COc3ccccc3)c3ccccc23)cc1,-12.7% (active)
11,CCN(C(=O)N1CCN(c2cc3c(cc2F)c(=O)c(C(=O)O)cn3C2CC2)CC1)c1nc(-c2ccc(Cl)cc2)cs1,15.1% (inactive)
12,Clc1ccc2c(c1)N(c1ncnc3ccc(-c4cnc5[nH]ncc5c4)cc13)CC2,39.8% (inactive)
13,O=[N+]([O-])/C(=C/C=C/c1ccccc1)c1ccccc1,37.2% (inactive)
14,O=C(O)c1ccc(-n2cc(/C=N/Nc3ccc(F)cc3)c(-c3cc4ccccc4oc3=O)n2)cc1,104% (inactive)
15,CNC(=O)c1c(NC(=O)c2ccc(C(F)(F)F)cc2)sc2c1CCC(=O)C2,-12.8% (active)
16,CCOC(=O)/C=C1\S/C(=N\Nc2cc(=O)[nH]c3ccc(Cl)cc23)N(c2ccccc2)C1=O,89.9% (inactive)
17,Cc1ccc(Sc2nnc(/N=C3\C(=O)Nc4ccccc43)s2)cc1,97.4% (inactive)
18,O=Cc1ccc([N+](=O)[O-])s1,89.6% (inactive)
19,O=C1c2cc(Cl)ccc2S(=O)(=O)c2c(NCCCNCCO)nc3ccccc3c21,-15.8% (active)
20,CS(=O)(=O)Nc1cc(-c2ccc3ncnc(Nc4c(Cl)ccc5c4OCO5)c3c2)cnc1Cl,-30.4% (active)

row,Structure (SMILES),growth
1,O=C(Cn1c(-c2ccc([N+](=O)[O-])cc2)nc2ccccc21)NNC(=O)c1cccnc1,77.9% (inactive)
2,CC[C@]12C=CCN3CC[C@@]4(c5cc(NC(=O)CCC(=O)OCc6cn(Cc7ccc(F)cc7)nn6)c(OC)cc5N(C)[C@H]4[C@@](O)(C(=O)OC)[C@@H]1OC(C)=O)[C@@H]32,101% (inactive)
3,O=C(O)/C(=C\c1ccc(Cl)cc1)c1ccc(Cl)cc1,91.9% (inactive)
4,N#CC1=C(N)Oc2c(sc3c(Br)cccc23)C1c1ccc(F)cc1 (stereo not given),21.4% (inactive)
5,OCc1cccc(-c2ccc3ncc(-c4nc(NC5CC5)ncc4F)n3c2)c1,-3.8% (active)
6,Cc1ccc(Cl)cc1Nc1nc(C(F)(F)F)ccc1C(=O)N/N=C/c1cccnc1,2.89% (active)
7,OCCCC1CCN(C(Cc2ccccc2)c2ccccc2)CC1 (stereo not given),93.2% (inactive)
8,COc1ccc(OC)c(-c2c(C#N)c(-c3cccs3)nc3c2c(-c2ccccc2)nn3-c2ccccc2)c1,100% (inactive)
9,COc1cc2c(c(OC)c1OC)-c1ccc(OC)c(=O)cc1[C@@H](NC(=O)CCl)CC2,4.55% (active)
10,O=C1/C(=C/c2ccc(Cl)cc2)COc2ccc(O)c(O)c21,-57% (active)
11,CCOC(=O)c1cc(-c2ccc([N+](=O)[O-])cc2)n(-c2ccc(C(=O)O)c(O)c2)c1C,70.9% (inactive)
12,Cc1oc(-c2ccc(Cl)cc2)nc1/C=C/C(=O)c1ccccc1,97.5% (inactive)
13,Clc1ccc(Sc2cnc(-c3ccccc3)o2)cc1,91.4% (inactive)
14,C#Cc1cccc(Nc2ncnc3ccc(-c4cnc(N)nc4)cc23)c1,54.7% (inactive)
15,CCNc1nc(-c2ccc(Cl)c(OC)c2)c(-c2ccnc(NCCCNS(=O)(=O)c3ccc(Cl)cc3)n2)s1,51.9% (inactive)
16,Cn1c(-c2ccc(Br)cc2)c(O)c(=O)c2c(F)cccc21,34.3% (inactive)
17,COc1cccc([C@H]2c3[nH]c4ccccc4c3C[C@H]3C(=O)N(CCCCCCC(=O)NO)CC(=O)N23)c1,61.5% (inactive)
18,CO/N=C(/C)c1ccc(NC(=O)CSc2nnc(-c3ccncc3)n2-c2ccccc2)cc1,17.4% (inactive)
19,O=C1/C(=C/c2ccccc2Br)COc2ccc(O)c(O)c21,4.99% (active)
20,CCOC(=O)c1c(C)nc2c(c1N)CC(=O)N2Cc1cc(F)cc(Cl)c1,90.8% (inactive)
